# From PubChem BioAssay (NCI)
# This is part of a sample that, as a whole, favours compounds with a hit. Of some 79,000 tested, about 15% had one in any assay. A number with no mark means an inactive call. Calls of active or inactive are those of the source. Cut-off read from the data, not from the text of the source: active = growth inhibition above about 70%; inactive = the rest.
# Assays:
# [1] = NCI Yeast Anticancer Drug Screen. Data for the wt1 strain (AID 149);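 note: 0% = growth of vehicle-treated wt1 cultures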; conditions: S. cerevisiae wt1 strain (SPY 50644) growth inhibition, stronger effect = higher value
# Method in brief: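 The wt1 strain was treated with compounds, and growth was compared with vehicle-treated cultures to give inhibition.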
# [2] = NCI Yeast Anticancer Drug Screen. Data for the rad50EPP+ strain (AID 151);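 note: 0% = growth of vehicle-treated control cultures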; conditions: S. cerevisiae rad50 mutant strain, stronger effect = higher value
# Method in brief: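 Genetically defined yeast (rad50EPP+, DNA damage repair alteration) is grown with compound, and inhibition of growth is expressed relative to vehicle-treated controls.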
# [3] = NCI Yeast Anticancer Drug Screen. Data for the mgt1 strain (AID 153); conditions: S. cerevisiae mgt1 mutant growth inhibition, stronger effect = higher value
# Method in brief: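 In the mgt1 strain, test compounds were added and growth inhibition was determined relative to vehicle-treated controls.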
# [4] = NCI Yeast Anticancer Drug Screen. Data for the rad50 strain (AID 155);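 note: 0% = growth of vehicle-only cultures of the same strain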; conditions: S. cerevisiae rad50 strain growth inhibition, stronger effect = higher value
# Method in brief: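 Cells are treated with compound, grown, and their growth is then scored against vehicle-only cultures of the same repair-deficient yeast strain.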
# [5] = NCI Yeast Anticancer Drug Screen. Data for the mec2-1 strain (AID 157); conditions: S. cerevisiae mec2-1 strain, stronger effect = higher value
# Method in brief: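 Each compound was tested on mec2-1 yeast, a strain altered in DNA damage repair or cell cycle control. Growth inhibition is reported relative to vehicle.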
# [6] = NCI Yeast Anticancer Drug Screen. Data for the rad14 strain (AID 159);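 note: 0% = growth of vehicle-treated control cultures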; conditions: S. cerevisiae rad14 strain growth inhibition, stronger effect = higher value
# Method in brief: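 Readout: yeast growth inhibition, referenced to vehicle-only cultures. Strain bears a defined alteration in DNA damage repair.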
# [7] = NCI Yeast Anticancer Drug Screen. Data for the sgs1 mgt1 strain (AID 161);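 note: 0% = growth of cultures given vehicle only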; conditions: S. cerevisiae sgs1 mgt1 strain, stronger effect = higher value
# Method in brief: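 Mutant yeast exposed to compound; growth scored against vehicle-only wells.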
# [8] = NCI Yeast Anticancer Drug Screen. Data for the CLN2oe strain (AID 163);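 note: 0% = growth of vehicle-only control cultures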; conditions: S. cerevisiae CLN2oe strain, stronger effect = higher value
# Method in brief: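 First, the altered yeast strain was treated with each compound; second, its growth was measured; finally, inhibition was derived by comparison with vehicle controls.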
# [9] = NCI Yeast Anticancer Drug Screen. Data for the cln2 rad14 strain (AID 165);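 note: 0% = growth equal to vehicle treated cultures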; conditions: S. cerevisiae cln2 rad14 strain, stronger effect = higher value
# Method in brief: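 Test compounds were added to cln2 rad14 yeast cultures; inhibition of growth was then determined by comparison with vehicle treatment.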
# [10] = NCI Yeast Anticancer Drug Screen. Data for the bub3 strain (AID 167); conditions: S. cerevisiae bub3 mutant strain, stronger effect = higher value
# Method in brief: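 Part of a panel of yeast mutants defective in DNA damage repair or cell cycle regulation. Each strain is grown with compound, and inhibition is calculated relative to solvent-treated cultures.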
# [11] = NCI Yeast Anticancer Drug Screen. Data for the wt2 strain (AID 169);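 note: 0% = growth of vehicle-treated yeast cultures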; conditions: S. cerevisiae wt2 strain growth inhibition, stronger effect = higher value
# Method in brief: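 The panel's yeast strains carry defined changes in DNA repair or cell cycle genes. Each strain is grown with compound, and growth loss is scored relative to vehicle.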
# [12] = NCI Yeast Anticancer Drug Screen. Data for the mlh1 strain (AID 171);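 note: 0% = growth of vehicle-treated control cultures of the same strain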; conditions: S. cerevisiae mlh1 strain growth inhibition, stronger effect = higher value
# Method in brief: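 Inhibition values reflect reduced yeast growth in the presence of compound, referenced to vehicle controls, using a strain chosen for its alteration in DNA repair or cell cycle control.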
# [13] = NCI Yeast Anticancer Drug Screen. Data for the sgs1 strain (AID 173);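 note: 0% = growth of vehicle-only control cultures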; conditions: S. cerevisiae sgs1 mutant, stronger effect = higher value
# Method in brief: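 Vehicle-treated cultures served as reference for growth inhibition of a yeast strain altered in DNA damage repair or cell cycle control after compound exposure.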
# [14] = NCI Yeast Anticancer Drug Screen. Data for the mlh1 rad18 strain (AID 175); conditions: S. cerevisiae mlh1 rad18 strain growth inhibition, stronger effect = higher value
# Method in brief: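 Inhibition values reflect reduced growth of mutant yeast versus vehicle-treated controls following compound exposure; the mutations affect DNA damage repair.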
# [15] = NCI Yeast Anticancer Drug Screen. Data for the rad18 strain (AID 177); conditions: S. cerevisiae rad18 mutant growth inhibition, stronger effect = higher value
# Method in brief: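 Steps: expose repair-mutant yeast to compound; measure growth; express as inhibition relative to vehicle control.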
# [16] = NCI Yeast Anticancer Drug Screen. Data for the rad52 strain (AID 147);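 note: 0% = growth of vehicle-treated control cultures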; conditions: S. cerevisiae rad52 mutant growth inhibition, stronger effect = higher value
# Method in brief: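 Inhibition of yeast growth, referenced to vehicle controls, was the measured output for a strain with defective DNA damage repair.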
# [17] = at 5.0 µM (retest, dose inferred, filed as 0.5)
# [18] = at 50.0 µM (retest, dose inferred, filed as 5.0)
smiles,measurement,setting,value
CCOC(=O)C1=C(C)NC(C)=C(C(=O)OCC)C1c1ccccc1Cl,growth inhibition,[1]; at 1.2 µM,-8%
same,growth inhibition,[1]; at 3.7 µM,3%
same,growth inhibition,[1]; at 11.0 µM,-6%
same,growth inhibition,[1]; at 33.0 µM,40%
same,growth inhibition,[1]; at 100.0 µM,95% (active)
same,growth inhibition,[2]; at 1.2 µM,-5%
same,growth inhibition,[2]; at 3.7 µM,13%
same,growth inhibition,[2]; at 11.0 µM,9%
same,growth inhibition,[2]; at 33.0 µM,17%
same,growth inhibition,[2]; at 100.0 µM,26%
same,growth inhibition,[3]; at 1.2 µM,14%
same,growth inhibition,[3]; at 3.7 µM,14%
same,growth inhibition,[3]; at 11.0 µM,19%
same,growth inhibition,[3]; at 33.0 µM,54%
same,growth inhibition,[3]; at 100.0 µM,96% (active)
same,growth inhibition,[4]; at 1.2 µM,9%
same,growth inhibition,[4]; at 3.7 µM,23%
same,growth inhibition,[4]; [17],54%
same,growth inhibition,[4]; at 11.0 µM,29%
same,growth inhibition,[4]; at 33.0 µM,48%
same,growth inhibition,[4]; [18],100% (active)
same,growth inhibition,[4]; at 50.0 µM,90% (active)
same,growth inhibition,[4]; at 100.0 µM,91% (active)
same,growth inhibition,[5]; at 1.2 µM,8%
same,growth inhibition,[5]; at 3.7 µM,-2%
same,growth inhibition,[5]; [17],52%
same,growth inhibition,[5]; at 11.0 µM,-2%
same,growth inhibition,[5]; at 33.0 µM,51%
same,growth inhibition,[5]; [18],99% (active)
same,growth inhibition,[5]; at 50.0 µM,91.7% (active)
same,growth inhibition,[5]; at 100.0 µM,95% (active)
same,growth inhibition,[6]; at 1.2 µM,-4%
same,growth inhibition,[6]; at 3.7 µM,-10%
same,growth inhibition,[6]; at 11.0 µM,10%
same,growth inhibition,[6]; at 33.0 µM,53%
same,growth inhibition,[6]; at 100.0 µM,93% (active)
same,growth inhibition,[7]; [17],-15%
same,growth inhibition,[7]; [18],91% (active)
same,growth inhibition,[8]; at 1.2 µM,-13%
same,growth inhibition,[8]; at 3.7 µM,-22%
same,growth inhibition,[8]; at 11.0 µM,38%
same,growth inhibition,[8]; at 33.0 µM,56%
same,growth inhibition,[8]; at 100.0 µM,94% (active)
same,growth inhibition,[9]; [17],43%
same,growth inhibition,[9]; [18],90% (active)
same,growth inhibition,[10]; at 1.2 µM,35%
same,growth inhibition,[10]; at 3.7 µM,34%
same,growth inhibition,[10]; [17],26%
same,growth inhibition,[10]; at 11.0 µM,4%
same,growth inhibition,[10]; at 33.0 µM,62%
same,growth inhibition,[10]; [18],84% (active)
same,growth inhibition,[10]; at 100.0 µM,95% (active)
same,growth inhibition,[11]; at 1.2 µM,14%
same,growth inhibition,[11]; at 3.7 µM,11%
same,growth inhibition,[11]; at 11.0 µM,20%
same,growth inhibition,[11]; at 33.0 µM,49%
same,growth inhibition,[11]; at 100.0 µM,96% (active)
same,growth inhibition,[12]; at 1.2 µM,-38%
same,growth inhibition,[12]; at 3.7 µM,-31%
same,growth inhibition,[12]; at 11.0 µM,-25%
same,growth inhibition,[12]; at 33.0 µM,41%
same,growth inhibition,[12]; at 100.0 µM,93% (active)
same,growth inhibition,[13]; at 1.2 µM,26%
same,growth inhibition,[13]; at 3.7 µM,28%
same,growth inhibition,[13]; at 11.0 µM,38%
same,growth inhibition,[13]; at 33.0 µM,67%
same,growth inhibition,[13]; at 100.0 µM,96% (active)
same,growth inhibition,[14]; [17],36%
same,growth inhibition,[14]; [18],99% (active)
same,growth inhibition,[14]; at 50.0 µM,90.4% (active)
same,growth inhibition,[15]; at 1.2 µM,2%
same,growth inhibition,[15]; at 3.7 µM,18%
same,growth inhibition,[15]; at 11.0 µM,20%
same,growth inhibition,[15]; at 33.0 µM,50%
same,growth inhibition,[15]; at 100.0 µM,93% (active)
Nc1nc(N)c2c(n1)CCC(S(=O)(=O)c1ccc3ccccc3c1)C2 (stereo not given),growth inhibition,[16]; at 1.2 µM,26%
same,growth inhibition,[16]; at 3.7 µM,44%
same,growth inhibition,[16]; at 11.0 µM,54%
same,growth inhibition,[16]; at 33.0 µM,62%
same,growth inhibition,[16]; at 100.0 µM,65%
same,growth inhibition,[2]; at 1.2 µM,23%
same,growth inhibition,[2]; at 3.7 µM,35%
same,growth inhibition,[2]; at 11.0 µM,39%
same,growth inhibition,[2]; at 33.0 µM,40%
same,growth inhibition,[2]; at 100.0 µM,40%
same,growth inhibition,[4]; at 1.2 µM,-3%
same,growth inhibition,[4]; at 3.7 µM,13%
same,growth inhibition,[4]; [17],56%
same,growth inhibition,[4]; at 11.0 µM,32%
same,growth inhibition,[4]; at 33.0 µM,45%
same,growth inhibition,[4]; [18],72% (active)
same,growth inhibition,[4]; at 50.0 µM,49.2%
same,growth inhibition,[4]; at 100.0 µM,54%
same,growth inhibition,[5]; at 1.2 µM,14%
same,growth inhibition,[5]; at 3.7 µM,46%
same,growth inhibition,[5]; [17],83% (active)
same,growth inhibition,[5]; at 11.0 µM,65%
same,growth inhibition,[5]; at 33.0 µM,80% (active)
same,growth inhibition,[5]; [18],91% (active)
same,growth inhibition,[5]; at 50.0 µM,84.9% (active)
same,growth inhibition,[5]; at 100.0 µM,80% (active)
same,growth inhibition,[6]; at 1.2 µM,-2%
same,growth inhibition,[6]; at 3.7 µM,-6%
same,growth inhibition,[6]; at 11.0 µM,-11%
same,growth inhibition,[6]; at 33.0 µM,-8%
same,growth inhibition,[6]; at 100.0 µM,-4%
same,growth inhibition,[7]; [17],49%
same,growth inhibition,[7]; [18],60%
same,growth inhibition,[7]; at 50.0 µM,36%
same,growth inhibition,[8]; at 1.2 µM,-3%
same,growth inhibition,[8]; at 3.7 µM,6%
same,growth inhibition,[8]; at 11.0 µM,0%
same,growth inhibition,[8]; at 33.0 µM,8%
same,growth inhibition,[8]; at 100.0 µM,6%
same,growth inhibition,[9]; [17],5%
same,growth inhibition,[9]; [18],7%
same,growth inhibition,[9]; at 50.0 µM,6.95%
same,growth inhibition,[10]; at 1.2 µM,-41%
same,growth inhibition,[10]; at 3.7 µM,-27%
same,growth inhibition,[10]; [17],32%
same,growth inhibition,[10]; at 11.0 µM,-27%
same,growth inhibition,[10]; at 33.0 µM,3%
same,growth inhibition,[10]; [18],30%
same,growth inhibition,[10]; at 50.0 µM,-7.8%
same,growth inhibition,[10]; at 100.0 µM,2%
same,growth inhibition,[11]; at 1.2 µM,-35%
same,growth inhibition,[11]; at 3.7 µM,-8%
same,growth inhibition,[11]; at 11.0 µM,1%
same,growth inhibition,[11]; at 33.0 µM,5%
same,growth inhibition,[11]; at 100.0 µM,23%
same,growth inhibition,[12]; at 1.2 µM,-5%
same,growth inhibition,[12]; at 3.7 µM,3%
same,growth inhibition,[12]; at 11.0 µM,8%
same,growth inhibition,[12]; at 33.0 µM,10%
same,growth inhibition,[12]; at 100.0 µM,9%
